The results in this text go back to article PMC7862700, “An all-to-all approach to the identification of sequence-specific readers for epigenetic DNA modifications on cytosine”.

Assay in all cases: DAPPL (digital affinity profiling via proximity ligation, sequencing); 10 mM Tris-HCl pH 7.5, 50 mM NaCl, 1 mM DTT, 4% glycerol, room temperature, 30 min; GST-TFs on glutathione beads, 16-mer random dsDNA library, 0.1% formaldehyde crosslink after washing; high values mean tight binding
Test [1] concerns the target T1, FEV (Homo sapiens, UniProt Q99581 1-238).
T1 sequence: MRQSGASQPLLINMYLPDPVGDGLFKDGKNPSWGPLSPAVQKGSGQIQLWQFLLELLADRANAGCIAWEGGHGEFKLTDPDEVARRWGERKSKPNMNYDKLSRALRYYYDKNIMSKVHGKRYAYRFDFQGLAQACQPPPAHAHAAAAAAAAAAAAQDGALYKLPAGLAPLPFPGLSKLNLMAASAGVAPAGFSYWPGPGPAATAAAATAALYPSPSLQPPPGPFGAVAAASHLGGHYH
The following applies: protein: recombinant; tags: N-terminal GST; dsDNA, one strand shown. The procedure, abridged:
(§1)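 After expression in yeast as GST fusions, human transcription factors were bound to glutathione beads, DNA-barcoded and mixed with a tag-only sample. The pools were incubated with 200 nmole of a 16-mer random double-stranded DNA library in Tris/NaCl/DTT/glycerol buffer (30 min, room temperature), washed and crosslinked with 0.1% formaldehyde. Proximity ligation with BsaI/T4 ligase ran for 1 h at 37 °C, before PCR amplification and sequencing on an Illumina NextSeq500. Binding signal is a hexamer's read frequency for a factor divided by its frequency for the tag-only sample.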

In test [2] the target is ETV5 (Homo sapiens, UniProt P41161 1-510). Conditions: protein: recombinant; tags: N-terminal GST; dsDNA, one strand shown. The gist of the method: as §1
Test [3] has as its target HSF1 (Homo sapiens, UniProt Q00613 1-529). The following applies: protein: recombinant; tags: N-terminal GST; chain copies: 3; dsDNA, one strand shown. The gist of the method: as §1
In test [4] the target is T2, SPIC (Homo sapiens, UniProt Q8N5J4 1-248).
T2 sequence: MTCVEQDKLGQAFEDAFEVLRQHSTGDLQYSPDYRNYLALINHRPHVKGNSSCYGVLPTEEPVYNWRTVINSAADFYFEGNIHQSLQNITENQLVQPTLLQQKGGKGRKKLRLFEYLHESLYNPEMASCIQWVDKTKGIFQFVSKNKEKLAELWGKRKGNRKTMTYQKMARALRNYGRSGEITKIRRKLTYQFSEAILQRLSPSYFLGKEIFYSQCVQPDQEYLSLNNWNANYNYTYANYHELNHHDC
The following applies: protein: recombinant; tags: N-terminal GST; dsDNA, one strand shown. The procedure, abridged:
as §1

Test [5] has as its target ELF4 (Homo sapiens, UniProt Q99607 1-663). The following applies: protein: recombinant; tags: N-terminal GST; dsDNA, one strand shown. The procedure, abridged:
as §1

For test [6], the target named is T3, ELK4 (Homo sapiens, UniProt P28324-2 1-405).
T3 sequence: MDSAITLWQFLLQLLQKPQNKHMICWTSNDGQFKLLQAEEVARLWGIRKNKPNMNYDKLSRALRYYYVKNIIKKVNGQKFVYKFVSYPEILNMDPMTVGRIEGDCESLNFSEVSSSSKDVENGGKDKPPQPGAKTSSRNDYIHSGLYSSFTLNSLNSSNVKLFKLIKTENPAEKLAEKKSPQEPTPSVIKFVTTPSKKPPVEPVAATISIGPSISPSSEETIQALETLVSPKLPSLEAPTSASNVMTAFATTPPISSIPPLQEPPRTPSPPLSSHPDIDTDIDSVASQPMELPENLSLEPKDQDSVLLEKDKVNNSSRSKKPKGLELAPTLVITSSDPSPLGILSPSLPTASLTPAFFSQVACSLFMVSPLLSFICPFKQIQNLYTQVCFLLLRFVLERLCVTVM
Conditions: protein: recombinant; tags: N-terminal GST; dsDNA, one strand shown. The procedure, abridged:
as §1

The target of test [7] is T4, ETV2 (Homo sapiens, UniProt O00321 1-342).
T4 sequence: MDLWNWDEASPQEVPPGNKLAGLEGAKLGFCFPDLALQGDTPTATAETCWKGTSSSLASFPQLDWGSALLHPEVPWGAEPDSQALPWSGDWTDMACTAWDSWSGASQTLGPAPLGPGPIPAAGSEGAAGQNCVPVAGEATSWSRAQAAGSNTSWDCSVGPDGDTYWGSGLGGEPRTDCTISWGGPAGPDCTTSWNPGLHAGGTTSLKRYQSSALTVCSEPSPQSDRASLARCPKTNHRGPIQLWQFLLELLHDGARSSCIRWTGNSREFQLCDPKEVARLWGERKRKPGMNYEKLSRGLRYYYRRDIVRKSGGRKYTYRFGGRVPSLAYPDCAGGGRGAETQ
The following applies: protein: recombinant; tags: N-terminal GST; dsDNA, one strand shown. The gist of the method:
as §1

Test [8] deals with T5, ELF3 (Homo sapiens, UniProt P78545 1-371).
T5 sequence: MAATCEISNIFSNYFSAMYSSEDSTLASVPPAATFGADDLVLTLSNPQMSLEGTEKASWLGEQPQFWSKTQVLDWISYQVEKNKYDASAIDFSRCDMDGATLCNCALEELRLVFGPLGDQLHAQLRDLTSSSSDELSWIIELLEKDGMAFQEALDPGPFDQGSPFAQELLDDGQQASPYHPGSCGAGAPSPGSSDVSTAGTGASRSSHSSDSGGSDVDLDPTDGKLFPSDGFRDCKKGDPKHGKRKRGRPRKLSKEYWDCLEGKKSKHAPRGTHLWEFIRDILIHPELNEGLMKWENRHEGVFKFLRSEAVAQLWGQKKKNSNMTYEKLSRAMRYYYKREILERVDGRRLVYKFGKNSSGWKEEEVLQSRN
The following applies: protein: recombinant; tags: N-terminal GST; dsDNA, one strand shown. The procedure, abridged:
as §1

In test [9] the target is CRX (Homo sapiens, UniProt O43186 1-299). Conditions: protein: recombinant; tags: N-terminal GST; dsDNA, one strand shown. The procedure, abridged: as §1
In test [10] the target is ETV1 (Homo sapiens, UniProt P50549 1-477). The following applies: protein: recombinant; tags: N-terminal GST; dsDNA, one strand shown. The gist of the method: as §1
The target of test [11] is T6, ERF (Homo sapiens, UniProt P50548 1-548).
T6 sequence: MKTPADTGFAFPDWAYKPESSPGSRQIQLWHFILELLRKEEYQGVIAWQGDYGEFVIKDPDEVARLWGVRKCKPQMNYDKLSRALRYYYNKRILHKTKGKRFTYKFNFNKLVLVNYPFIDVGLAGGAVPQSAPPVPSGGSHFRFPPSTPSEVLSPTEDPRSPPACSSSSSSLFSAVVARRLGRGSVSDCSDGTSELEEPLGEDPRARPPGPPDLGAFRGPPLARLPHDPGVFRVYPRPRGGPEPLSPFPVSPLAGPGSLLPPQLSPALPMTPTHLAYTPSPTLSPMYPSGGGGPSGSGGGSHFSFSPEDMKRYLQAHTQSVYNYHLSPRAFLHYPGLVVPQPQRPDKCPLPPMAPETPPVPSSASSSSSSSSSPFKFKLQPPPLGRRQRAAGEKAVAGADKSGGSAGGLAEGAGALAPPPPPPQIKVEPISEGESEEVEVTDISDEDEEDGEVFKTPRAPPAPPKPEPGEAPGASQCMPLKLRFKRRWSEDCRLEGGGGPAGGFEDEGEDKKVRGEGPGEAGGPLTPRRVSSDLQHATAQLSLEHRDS
Conditions: protein: recombinant; tags: N-terminal GST; dsDNA, one strand shown. The gist of the method:
as §1

Test [12] deals with T7, ETV3L (Homo sapiens, UniProt Q6ZN32 1-361).
T7 sequence: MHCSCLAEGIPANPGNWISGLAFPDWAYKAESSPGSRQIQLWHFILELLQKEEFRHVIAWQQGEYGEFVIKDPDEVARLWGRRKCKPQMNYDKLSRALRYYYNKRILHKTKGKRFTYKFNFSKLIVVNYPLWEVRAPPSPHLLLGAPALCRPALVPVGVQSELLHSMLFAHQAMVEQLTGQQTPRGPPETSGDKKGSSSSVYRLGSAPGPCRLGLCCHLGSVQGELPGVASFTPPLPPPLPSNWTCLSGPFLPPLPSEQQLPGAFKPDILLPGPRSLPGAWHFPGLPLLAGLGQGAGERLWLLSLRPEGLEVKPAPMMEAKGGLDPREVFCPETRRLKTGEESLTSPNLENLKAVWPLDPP
Conditions: protein: recombinant; tags: N-terminal GST; dsDNA, one strand shown. The procedure, abridged:
as §1

Test [13] addresses T8, ETS2 (Homo sapiens, UniProt P15036 1-469).
T8 sequence: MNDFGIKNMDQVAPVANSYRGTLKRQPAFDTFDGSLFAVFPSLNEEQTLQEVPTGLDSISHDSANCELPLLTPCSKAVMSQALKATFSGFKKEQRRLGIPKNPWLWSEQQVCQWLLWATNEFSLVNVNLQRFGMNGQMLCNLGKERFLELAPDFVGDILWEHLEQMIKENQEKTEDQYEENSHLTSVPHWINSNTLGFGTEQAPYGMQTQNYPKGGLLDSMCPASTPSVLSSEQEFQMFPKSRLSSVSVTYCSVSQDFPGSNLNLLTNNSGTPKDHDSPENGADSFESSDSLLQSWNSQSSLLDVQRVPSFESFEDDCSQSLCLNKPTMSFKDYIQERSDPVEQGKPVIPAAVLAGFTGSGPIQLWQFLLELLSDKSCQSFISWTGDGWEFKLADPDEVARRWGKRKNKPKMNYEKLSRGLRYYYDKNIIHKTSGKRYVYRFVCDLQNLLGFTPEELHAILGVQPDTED
The following applies: protein: recombinant; tags: N-terminal GST; dsDNA, one strand shown. The gist of the method: as §1

In test [14] the target is T9, SPDEF (Homo sapiens, UniProt O95238 1-335).
T9 sequence: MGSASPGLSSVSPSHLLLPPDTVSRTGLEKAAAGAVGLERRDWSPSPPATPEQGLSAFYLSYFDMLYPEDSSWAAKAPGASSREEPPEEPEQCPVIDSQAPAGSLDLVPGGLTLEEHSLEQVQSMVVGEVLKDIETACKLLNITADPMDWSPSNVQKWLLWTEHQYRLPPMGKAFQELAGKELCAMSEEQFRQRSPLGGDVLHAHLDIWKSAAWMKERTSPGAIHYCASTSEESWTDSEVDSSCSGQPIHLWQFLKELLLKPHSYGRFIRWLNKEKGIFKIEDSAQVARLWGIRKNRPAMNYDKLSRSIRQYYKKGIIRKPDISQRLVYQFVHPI
Conditions: protein: recombinant; tags: N-terminal GST; dsDNA, one strand shown. The procedure, abridged: as §1

In test [15] the target is T10, ETV7 (Homo sapiens, UniProt Q9Y603 1-341).
T10 sequence: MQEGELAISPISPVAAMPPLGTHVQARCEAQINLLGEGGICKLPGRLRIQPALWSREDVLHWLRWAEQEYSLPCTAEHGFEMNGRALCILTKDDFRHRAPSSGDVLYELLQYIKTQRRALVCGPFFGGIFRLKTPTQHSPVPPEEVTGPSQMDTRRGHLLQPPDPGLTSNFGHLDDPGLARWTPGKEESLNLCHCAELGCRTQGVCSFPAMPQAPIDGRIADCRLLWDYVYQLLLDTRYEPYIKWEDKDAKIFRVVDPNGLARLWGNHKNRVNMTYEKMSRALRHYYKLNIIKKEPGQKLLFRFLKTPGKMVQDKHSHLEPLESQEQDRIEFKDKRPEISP
Conditions: protein: recombinant; tags: N-terminal GST; dsDNA, one strand shown. The procedure, abridged:
as §1

Test [16] deals with T11, ELF5 (Homo sapiens, UniProt Q9UKW6-2 1-255).
T11 sequence: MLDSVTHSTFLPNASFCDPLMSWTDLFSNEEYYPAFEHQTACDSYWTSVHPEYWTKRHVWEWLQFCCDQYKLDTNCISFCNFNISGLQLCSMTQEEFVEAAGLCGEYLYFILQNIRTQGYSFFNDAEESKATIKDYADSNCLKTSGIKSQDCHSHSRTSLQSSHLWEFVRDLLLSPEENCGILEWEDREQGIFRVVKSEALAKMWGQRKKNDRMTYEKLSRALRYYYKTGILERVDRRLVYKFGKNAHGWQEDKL
The following applies: protein: recombinant; tags: N-terminal GST; dsDNA, one strand shown. The procedure, abridged: as §1

Test [17] concerns the target T12, ETV3 (Homo sapiens, UniProt P41162-2 1-143).
T12 sequence: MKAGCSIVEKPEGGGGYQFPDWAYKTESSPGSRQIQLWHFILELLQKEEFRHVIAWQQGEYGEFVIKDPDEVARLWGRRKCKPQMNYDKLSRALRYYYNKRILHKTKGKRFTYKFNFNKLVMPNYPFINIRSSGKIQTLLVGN
The following applies: protein: recombinant; tags: N-terminal GST; dsDNA, one strand shown. The procedure, abridged:
as §1

In test [18] the target is ETV6 (Homo sapiens, UniProt P41212 1-452). Conditions: protein: recombinant; tags: N-terminal GST; dsDNA, one strand shown. The procedure, abridged: as §1
ETV6, sequence (P41212 whole entry): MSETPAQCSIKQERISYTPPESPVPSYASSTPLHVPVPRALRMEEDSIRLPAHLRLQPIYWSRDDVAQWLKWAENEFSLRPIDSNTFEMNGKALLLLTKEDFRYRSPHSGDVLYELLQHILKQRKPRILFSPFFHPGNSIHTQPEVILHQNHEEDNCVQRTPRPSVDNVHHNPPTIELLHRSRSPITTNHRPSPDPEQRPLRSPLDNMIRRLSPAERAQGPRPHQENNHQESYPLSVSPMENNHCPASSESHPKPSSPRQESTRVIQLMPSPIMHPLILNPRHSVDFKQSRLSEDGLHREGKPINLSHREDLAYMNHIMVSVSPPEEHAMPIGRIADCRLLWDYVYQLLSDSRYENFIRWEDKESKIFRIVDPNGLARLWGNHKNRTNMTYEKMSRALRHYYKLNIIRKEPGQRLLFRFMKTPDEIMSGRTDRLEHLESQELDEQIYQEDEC

CRX, sequence (O43186 whole entry): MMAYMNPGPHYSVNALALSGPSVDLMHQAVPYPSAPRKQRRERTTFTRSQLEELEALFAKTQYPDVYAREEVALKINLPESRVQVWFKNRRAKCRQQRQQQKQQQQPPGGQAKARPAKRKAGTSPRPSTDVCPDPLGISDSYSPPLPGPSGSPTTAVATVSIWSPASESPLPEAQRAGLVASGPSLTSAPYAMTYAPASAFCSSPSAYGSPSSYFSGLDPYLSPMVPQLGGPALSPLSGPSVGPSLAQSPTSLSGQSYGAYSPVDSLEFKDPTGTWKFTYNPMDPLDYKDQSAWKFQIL
ELF4, sequence (Q99607 whole entry): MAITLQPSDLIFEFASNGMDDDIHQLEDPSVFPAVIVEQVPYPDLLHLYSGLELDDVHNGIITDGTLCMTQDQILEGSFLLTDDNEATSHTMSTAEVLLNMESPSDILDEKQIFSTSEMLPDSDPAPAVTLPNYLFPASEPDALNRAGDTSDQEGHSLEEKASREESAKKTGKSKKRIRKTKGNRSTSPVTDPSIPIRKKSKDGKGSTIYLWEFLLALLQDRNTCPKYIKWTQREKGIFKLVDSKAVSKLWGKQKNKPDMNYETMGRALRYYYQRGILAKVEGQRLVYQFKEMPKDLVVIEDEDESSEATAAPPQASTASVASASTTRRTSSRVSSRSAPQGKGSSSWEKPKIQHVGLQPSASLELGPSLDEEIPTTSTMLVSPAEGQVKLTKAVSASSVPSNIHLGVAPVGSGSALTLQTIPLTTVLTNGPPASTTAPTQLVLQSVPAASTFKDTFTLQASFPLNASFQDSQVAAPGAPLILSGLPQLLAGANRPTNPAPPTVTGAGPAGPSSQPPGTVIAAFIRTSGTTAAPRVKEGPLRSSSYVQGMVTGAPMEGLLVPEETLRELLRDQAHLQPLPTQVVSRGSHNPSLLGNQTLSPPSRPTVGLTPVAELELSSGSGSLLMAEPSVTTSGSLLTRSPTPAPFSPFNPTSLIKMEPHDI
HSF1, sequence (Q00613 whole entry): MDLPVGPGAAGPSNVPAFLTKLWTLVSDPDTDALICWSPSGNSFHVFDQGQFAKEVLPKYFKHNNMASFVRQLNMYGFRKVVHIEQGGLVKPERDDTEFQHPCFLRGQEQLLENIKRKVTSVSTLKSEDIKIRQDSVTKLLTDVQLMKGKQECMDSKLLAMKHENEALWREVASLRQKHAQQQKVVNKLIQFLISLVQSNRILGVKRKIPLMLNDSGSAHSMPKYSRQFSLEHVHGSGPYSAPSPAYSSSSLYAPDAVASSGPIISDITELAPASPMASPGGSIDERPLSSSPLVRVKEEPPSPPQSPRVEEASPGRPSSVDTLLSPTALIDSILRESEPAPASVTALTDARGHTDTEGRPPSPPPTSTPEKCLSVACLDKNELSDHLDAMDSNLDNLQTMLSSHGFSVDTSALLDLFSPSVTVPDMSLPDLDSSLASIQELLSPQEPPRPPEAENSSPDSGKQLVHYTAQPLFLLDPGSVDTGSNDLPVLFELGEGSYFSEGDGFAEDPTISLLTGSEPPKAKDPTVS
ETV5, sequence (P41161 whole entry): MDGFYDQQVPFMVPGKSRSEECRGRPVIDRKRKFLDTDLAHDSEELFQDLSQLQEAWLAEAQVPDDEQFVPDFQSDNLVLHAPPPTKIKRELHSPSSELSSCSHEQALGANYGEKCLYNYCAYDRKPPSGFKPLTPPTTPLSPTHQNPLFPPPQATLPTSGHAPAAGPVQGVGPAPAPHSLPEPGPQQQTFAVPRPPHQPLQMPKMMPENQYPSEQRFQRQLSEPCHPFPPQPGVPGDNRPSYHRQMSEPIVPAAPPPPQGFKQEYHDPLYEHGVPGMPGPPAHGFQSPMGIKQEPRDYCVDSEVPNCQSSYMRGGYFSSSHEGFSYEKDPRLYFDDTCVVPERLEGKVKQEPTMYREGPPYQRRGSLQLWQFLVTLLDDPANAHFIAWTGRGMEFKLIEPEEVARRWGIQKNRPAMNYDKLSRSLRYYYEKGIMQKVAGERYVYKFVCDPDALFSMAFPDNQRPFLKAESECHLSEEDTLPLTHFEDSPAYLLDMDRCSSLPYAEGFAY
ETV1, sequence (P50549 whole entry): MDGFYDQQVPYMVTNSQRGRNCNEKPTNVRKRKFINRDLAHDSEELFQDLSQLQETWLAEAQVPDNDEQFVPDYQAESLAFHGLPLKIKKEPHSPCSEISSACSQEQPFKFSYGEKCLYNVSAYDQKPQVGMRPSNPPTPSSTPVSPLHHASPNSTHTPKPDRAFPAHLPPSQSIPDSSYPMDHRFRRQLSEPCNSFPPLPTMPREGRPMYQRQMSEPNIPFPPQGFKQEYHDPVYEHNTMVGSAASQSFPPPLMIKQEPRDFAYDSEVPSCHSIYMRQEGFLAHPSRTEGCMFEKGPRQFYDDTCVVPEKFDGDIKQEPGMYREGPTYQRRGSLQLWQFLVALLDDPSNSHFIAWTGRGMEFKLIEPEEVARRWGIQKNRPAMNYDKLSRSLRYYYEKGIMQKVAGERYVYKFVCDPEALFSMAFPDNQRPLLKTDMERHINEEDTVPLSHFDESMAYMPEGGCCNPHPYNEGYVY

For CTTTAT, the binding signal in [1] was 1.17 fold enrichment (6-mer frequency, TF over GST control); in test [2] it was 1.21 fold enrichment (6-mer frequency, TF over GST control); in test [3], 1.23 fold enrichment (6-mer frequency, TF over GST control); in test [4] it was 1.21 fold enrichment (6-mer frequency, TF over GST control); in test [5] it was 1.19 fold enrichment (6-mer frequency, TF over GST control); in test [6] it was 1.29 fold enrichment (6-mer frequency, TF over GST control). For the same sequence, the binding signal is 1.29 fold enrichment (6-mer frequency, TF over GST control) in test [7]; 1.21 fold enrichment (6-mer frequency, TF over GST control) in test [8]; 1.65 fold enrichment (6-mer frequency, TF over GST control) in [9]; 1.22 fold enrichment (6-mer frequency, TF over GST control) in test [10]; 1.08 fold enrichment (6-mer frequency, TF over GST control) in test [11]; 1.22 fold enrichment (6-mer frequency, TF over GST control) in test [12]. Besides, the binding signal was 1.29 fold enrichment (6-mer frequency, TF over GST control) in test [13]; 1.14 fold enrichment (6-mer frequency, TF over GST control) in test [14]; 1.31 fold enrichment (6-mer frequency, TF over GST control) in test [15]; 1.13 fold enrichment (6-mer frequency, TF over GST control) in test [16]; 1.19 fold enrichment (6-mer frequency, TF over GST control) in [17]; 1.23 fold enrichment (6-mer frequency, TF over GST control) in test [18].
